Source: PubChem BioAssay
Shown are actives, neighbours in structure and some others; about 1.7% of the full set was active somewhere.
GLP1R cytotox – cytotoxicity counter-screen for GLP-1 receptor inverse agonists. AID 624418. Potency, µM (top dose mostly 38.3 µM), for inactives: at the top dose activity change, negative = inhibition, most hits filed as inhibitors. 410,000 compounds, 0.13% hits. HEK293 cAMP-luciferase reporter cells, luminescence, 24 h;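 note: loss of luciferase light is scored as toxicity; potency is the fitted concentration of half-maximal effect; % is set by controls: 0 for no effect and ±100 for the full control effect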
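Cells in DMEM/10% Nu serum/1% pen-strep, 1536-well format. Pre-incubated 12 h, dosed with 23 nL compound, incubated a further 24 h. Luciferase detection, 12 min at room temp, luminescence.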
mIDH1 inhibitor – blocks human mutant IDH1 R132H enzyme | O75874 | 390,000 compounds, 0.093% hits | Potency, µM (doses to about 76.6 µM), inactives show at the top dose activity change, negative = inhibition, actives largely listed as inhibitors | IDH1-R132H enzyme, NADPH consumption, diaphorase/resazurin fluorescence; note: potency is the fitted concentration of half-maximal effect; % is set by controls: 0 for no effect and ±100 for the full control effect; nearly all actives have a fitted effect of over 65% in size
Target sequence (O75874 whole entry R132H, stated change not applied): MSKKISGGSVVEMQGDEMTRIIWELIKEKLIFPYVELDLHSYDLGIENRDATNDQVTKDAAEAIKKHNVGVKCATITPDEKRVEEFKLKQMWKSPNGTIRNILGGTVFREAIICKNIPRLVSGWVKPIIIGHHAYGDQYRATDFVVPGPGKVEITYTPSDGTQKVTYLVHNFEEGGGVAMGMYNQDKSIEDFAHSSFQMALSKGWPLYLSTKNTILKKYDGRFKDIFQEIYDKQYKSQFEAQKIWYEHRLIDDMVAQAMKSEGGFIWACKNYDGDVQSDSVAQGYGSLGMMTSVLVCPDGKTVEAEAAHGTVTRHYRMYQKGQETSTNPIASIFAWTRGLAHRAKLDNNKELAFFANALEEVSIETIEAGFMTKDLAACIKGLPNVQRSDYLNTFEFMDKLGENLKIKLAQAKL
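IDH1-R132H (0.5 ug/mL) preincubated 30 min with compound, then NADPH (0.016 mM) and alpha-KG (2 mM) added; 80 min at RT, pH 7.5. Remaining NADPH coupled via diaphorase/resazurin to fluorescence (540/590 nm); concentration-response curves normalized to no-enzyme control.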
PTHR1 agonist – activates the human parathyroid hormone receptor PTHR1. Q03431. Potency, µM (doses to about 115 µM), for the others: top-dose activation, hits mostly activators. 410,000 compounds, 0.075% hits. HEK293 GP2 PTHR1 cells, GloSensor cAMP luminescence, 1 h; note: potency is the fitted concentration of half-maximal effect; nearly all actives have a fitted effect of over 55% in size
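HEK-293-derived GP2 cells expressing PTHR1 and a GloSensor cAMP reporter, 3,000/well, plated overnight, given luciferin plus IBMX (each 0.5 mM as added) for 1 h at 37 °C, then compound for 1 h at 37 °C. Luminescence was read after 15 min at room temperature.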
GLP-1R inv ag – GLP-1 receptor (human) inverse agonism | P43220 | HEK293 GLP-1R CRE-luciferase, luminescence, 24 h; GLP-1R form is constitutively active | Potency, µM (titrated, usually from 38.3 µM), without a hit: top-dose activity change, negative = inhibition, most hits filed as inhibitors | 410,000 compounds, 1.6% hits; note: potency is the fitted concentration of half-maximal effect; % is set by controls: 0 for no effect and ±100 for the full control effect; nearly all actives have a fitted effect of over 55% in size
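Luminescence readout: a drop in cAMP-driven luciferase signal flags inverse agonism at a constitutively active GLP-1R stably expressed in HEK293. Compound exposure lasted 24 hr at 37 deg C, 5% CO2.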
LDHA inh – LDHA (human) enzyme inhibition. P00338. purified LDHA, NADH/diaphorase-resazurin fluorescence; stronger effect = lower value. activity change, % (values are at about 110 or 230 µM). 480,000 compounds, 0.15% hits. AID 1347041; in the data active = activity change below about -30%; inconclusive = mostly about -25% to -30%;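 note: plate controls were DMSO wells for no effect and wells without enzyme for full effect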
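Resorufin fluorescence (ex540/em590), read at 0 and 20 min after diaphorase/resazurin addition, reports the NADH left after a 5 min room-temperature reaction of 2 nM human LDH5 with 0.06 mM NADH and 0.2 mM pyruvate.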
GLP-1R agonist – activates the human GLP-1 receptor; P43220; 380,000 compounds, 0.007% hits; Potency, µM (series often up to 45.6 µM), for the others: top-dose activation, hits mostly activators; HEK293 GLP-1R CRE-luciferase, luminescence, 4-6 h; cells express a hypersensitive GLP-1R form; note: potency is the fitted concentration of half-maximal effect; % of control where 0% means no effect
IDH1 autofl – autofluorescence interference, mutant IDH1 hit counter-screen; AID 623980; inhibition of signal, % at 51.2 µM; Resorufin detection reagent fluorescence interference, cell-free; shares compounds with mIDH1 inhibitor; 750 tested, under 10 active;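 note: 0% = wells with normal resorufin and full inhibition = wells lacking resorufin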
IDH1 WT – inhibits human wild-type IDH1, mutant selectivity check | WT IDH1 enzyme, NADPH diaphorase/resazurin fluorescence | Potency, µM (series often up to 115 µM), for the others: at the highest dose activity change, negative = inhibition, actives largely listed as inhibitors | 750 compounds, 9% hits | shares compounds with mIDH1 inhibitor;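 note: potency is the fitted concentration of half-maximal effect; 0% = full WT IDH1 enzyme control and full inhibition = no enzyme wells; nearly all actives have a fitted effect of over 55% in size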
Target sequence (O75874 whole entry, looked up): as the sequence (O75874 whole entry R132H, stated change not applied) above, with H132R counted along it
mIDH1 confirm – confirmation of human mutant IDH1 inhibitors | shares compounds with mIDH1 inhibitor | IDH1 R132H enzyme, NADPH diaphorase/resazurin fluorescence | Potency, µM (titrated, usually from 76.6 µM), for inactives: top-dose activity change, negative = inhibition, actives largely listed as inhibitors | 750 compounds, 83% hits | AID 624002; note: potency is the fitted concentration of half-maximal effect; nearly all actives have a fitted effect of over 50% in size
Numbers without * were called inactive; i = inactive; ? = inconclusive; / = no result given; [ ] = another dose, or the depositor's remark. Unless noted, calls come from the whole dose curve; as a rule, active = well fitted curve in the direction sought with a large enough effect; inconclusive = small, poorly fitted or top-dose-only effect, or another doubt; inactive = no such curve, though single readings can be large; an effect the other way counts as inactive or inconclusive.

SMILES	GLP1R cytotox	mIDH1 inhibitor	PTHR1 agonist	GLP-1R inv ag	LDHA inh	GLP-1R agonist	IDH1 autofl	IDH1 WT	mIDH1 confirm
Cc1nc2cc(NC(=O)c3cccc(C)c3C)ccc2o1	/	/	/	/	13	/	/	/	/
Brc1ccc(-c2csc(NNC3=NCCCCC3)n2)cc1	-13%	26µM*	-83%	6%	-7	0%	2	38%	?
Cc1cccc(N(C(=O)CCC(=O)Nc2cc(C)on2)C(C(=O)NC2CCCC2)c2ccccc2)c1 (stereo unspecified)	6%	45µM*	-8%	-20%	-13	0%	3	3%	20µM*
COc1ccc(CN2CCN(c3ccc(F)cc3)CC2)c(OC)c1OC	-2%	1%	-15%	-14%	-1	0%	/	/	/
Cc1c(C)c2c(OCC(=O)O)cc3c(c2oc1=O)CCC(C)(C)O3	2%	?	i	40%	-1	-2%	1	?	18µM*
C/C(=N\NC(N)=S)c1cc(-c2ccccc2)c(-c2ccccc2)s1	-17%	?	-22%	?	-3	23%	0	1%	?
Cc1ccc(NC(=O)CSc2nccn2Cc2ccccc2Cl)cc1	/	/	/	/	2	/	/	/	/
Cc1ccccc1C(=O)Nc1ccc(Br)cn1	3%	5%	-26%[57.5 µM]	-24%	2	0%	/	/	/
C=CS(=O)(=O)c1c2cc(OC)ccc2nc2ccc(OC)cc12	372%	?	-38%	?	6	-11%	2	28µM*	10µM*
Cc1ccc(C(C(=O)NC2CCCC2)N(C(=O)Cc2cccs2)c2cccc(C)c2C)o1 (stereo unspecified)	-22%	9.3µM*	i	-1%	3	2%	2	5%	6.3µM*
Cc1ccc2nc(-c3ccc(NC(=O)Cc4cccs4)cc3)[nH]c2c1	?	9%	-31%[57.5 µM]	-28%	-12	5%	/	/	/
CCN(CC)CC(C)OC(=O)c1ccccc1F (stereo unspecified)	/	/	/	/	0	/	/	/	/
CC(C)CCOc1ccc(CO[C@@H]2[C@H]3OC(C)(C)O[C@H]3O[C@@H]2[C@@H](O)CO)cc1	/	/	/	/	4	/	/	/	/
Cc1c(C(=O)c2ccccc2)oc2ccc(F)cc12	/	/	/	/	5	/	/	/	/
O=C(Cc1n[nH]c(=O)c2ccccc12)OCC(=O)c1ccc(C2CCCCC2)cc1	/	/	/	/	11	/	/	/	/
CC(C)(C)c1ccc(-c2nc(SCCCOc3ccccc3)n3[nH]c(=O)cc3n2)cc1	-3%	/	-66%	1%	2	/	/	/	/
CN(c1ccccc1)C(CNS(=O)(=O)c1ccccc1)c1ccccc1 (stereo unspecified)	8%	/	-22%	?	-2	/	/	/	/
CCC(C)(C)NC(=O)C(c1ccccc1)N(Cc1cccs1)C(=O)Cn1nnc2ccccc21 (stereo unspecified)	-17%	?	i	?	-1	0%	5	4%	16µM*
CCOC(=O)c1oc2cc(OC(C)=O)ccc2c(=O)c1-c1ccc(OC)c(OC)c1	0%	29µM*	-6%	21%	-2	6%	-3	5%	25µM*
CCOC(=O)c1c(CSC(=N)N)n(C)c2cc(Br)c(OC(C)=O)cc12	?	?	i	-18%	1	1%	-9	2%	14µM*
Cc1nn(CCc2nn[nH]n2)c2nc(-c3ccc(C4CCCCC4)cc3)cc(C(F)(F)F)c12	-6%	52µM*	-18%	?	-6	6%	-14	50µM*	40µM*
CC(=O)c1cccc(NC(=S)NNC(=O)c2ccc(C)c([N+](=O)[O-])c2)c1	6%	0%	?	22%	-7	6%	/	/	/
Cc1ccc(-c2nnc(Nc3ccc(F)cc3)c3ccccc23)cc1S(=O)(=O)NC(C)C	0%	?	-31%	9%	-4	/	1	7%	?
COc1cccc(N(C(=O)c2csnn2)C(C(=O)NC2CCCC2)c2ccccc2)c1 (stereo unspecified)	10%	?	i	2%	-9	4%	4	-4%	40µM*
COc1ccc(C2c3c(-c4ccccc4)n[nH]c3C(=O)N2c2ccc(C(=O)O)cc2)c(OC)c1 (stereo unspecified)	0%	40µM*	-5%	3%	-8	0%	6	?	28µM*
SMILES	GLP1R cytotox	mIDH1 inhibitor	PTHR1 agonist	GLP-1R inv ag	LDHA inh	GLP-1R agonist	IDH1 autofl	IDH1 WT	mIDH1 confirm
O=C(NCC#Cc1ccccc1)c1cccc2cccnc12	/	/	/	/	5	/	/	/	/
O=C(CSc1cn(Cc2ccc(F)cc2)c2ccccc12)N1CCCc2ccccc21	/	/	/	/	12	/	/	/	/
O=C(O)c1cccc(S(=O)(=O)N2CCN(C(c3ccccc3)c3ccccc3)CC2)c1	-6%	?	i	-3%	-10	3%	7	5%	32µM*
CN1CCC(N2CCN(C3CN(CCc4ccccc4)S(=O)(=O)C3)CC2)CC1 (stereo unspecified)	6%	/	-7%	-22%	-6	6%	/	/	/
O=c1c2ccccc2cnn1Cc1coc(-c2cccc(Cl)c2)n1	/	/	/	/	-7	/	/	/	/
CN(C1=C(N2CCCCC2)C(=O)c2ccccc2C1=O)c1ccccc1	?	?	-9%[57.5 µM]	?	17	7%	-3	2%	?
CC(C)c1ccccc1-n1c(SCc2cc(=O)oc3ccc4ccccc4c23)nnc1-c1cccnc1	-6%	?	i	?	0	2%	7	-24%	11µM*
CN(C)c1ccc(NS(=O)(=O)c2cc(Cl)ccc2Cl)cc1	?	1%	i	?	11	0%	/	/	/
O=C(Cc1cccs1)N/N=C\c1cccc2ccccc12	/	/	/	/	1	/	/	/	/
CC(=O)c1cccc(NCC(=O)c2ccc(C)c([N+](=O)[O-])c2)c1	-7%	16µM*	i	-7%	3	5%	4	259%	40µM*
